PubChem BioAssay (EPA / NIEHS)
Calls of active or inactive are those of the source. How the source made its calls: active means hit-call score of the fitted dose curve at least 0.9, where 1 is the maximum; inactive means score below 0.9.

Legend:
[1] = biological target: CCAAT/enhancer-binding protein beta (Homo sapiens) (UniProt P17676); assay: ATG_C_EBP_CIS: Attagene CIS-FACTORIAL HepG2 Assay for human CCAAT/Enhancer Binding Protein (C/EBP) beta (AID 2282927); settings: HepG2 Attagene cis-factorial transcription factor reporter; actives raise or lower the signal
CCAAT/enhancer-binding protein beta (Homo sapiens), sequence (P17676 whole entry, looked up): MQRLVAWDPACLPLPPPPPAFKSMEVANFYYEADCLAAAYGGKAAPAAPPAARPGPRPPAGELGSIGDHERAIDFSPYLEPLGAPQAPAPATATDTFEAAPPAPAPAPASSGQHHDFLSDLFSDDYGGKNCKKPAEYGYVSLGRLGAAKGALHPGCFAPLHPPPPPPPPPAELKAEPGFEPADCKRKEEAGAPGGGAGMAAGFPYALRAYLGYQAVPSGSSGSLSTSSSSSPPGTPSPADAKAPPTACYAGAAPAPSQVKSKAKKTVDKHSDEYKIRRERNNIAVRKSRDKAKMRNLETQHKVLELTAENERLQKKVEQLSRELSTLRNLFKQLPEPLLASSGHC
Procedure, shortened: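 HepG2, transient MRTU transfection, 24 h treatment. RT-PCR plus CE fluorescence; DMSO negative control, bidirectional fit.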

[2] = ATG_CMV_CIS: Attagene CIS-FACTORIAL HepG2 Assay for human CMV (Internal Marker) (AID 2282928); settings: HepG2 CMV promoter reporter, transcription factor profiling; actives raise or lower the signal;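 further: endpoint acts as a background internal control marker rather than a target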
Procedure, shortened: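 After transient transfection of HepG2 with reporter transcription units driven by cis-regulatory promoters, cells receive test chemical for 24 h. Labeled reporter amplicons, digested with HpaI, are sized and quantified by capillary electrophoresis against DMSO.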

[3] = ATG_AP_1_CIS: Attagene CIS-FACTORIAL HepG2 Assay for human Activator Protein 1 (AP-1) (AID 2282931); settings: HepG2 Attagene cis-factorial AP-1 reporter mRNA; actives raise or lower the signal
Procedure, shortened: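 Endogenous transcription-factor activity in human HepG2 liver cells is read through a cis-promoter reporter transcript, sampled 24 h after dosing. Detection uses RT-PCR with capillary electrophoresis; values come from bidirectional fitting relative to DMSO.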

[4] = ATG_AP_2_CIS: Attagene CIS-FACTORIAL HepG2 Assay for human Activator Protein 2 (AP-2) (AID 2282932); settings: HepG2 AP-2 cis-reporter, Attagene transcription factor profiling; actives raise or lower the signal
Procedure, shortened: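 Multiplexed mRNA reporter assay in HepG2: cis-regulated units report endogenous factor activity after 24 h treatment. Fluorescence from capillary electrophoresis of RT-PCR products gives the signal, with DMSO as baseline.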

[5] = ATG_BRE_CIS: Attagene CIS-FACTORIAL HepG2 Assay for human Bone Morphogenetic Protein (BMP) Response Element (BRE) (AID 2282933); settings: HepG2 BMP response element reporter, Attagene transcription factor profiling; actives raise or lower the signal
Procedure, shortened: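 Transient MRTU transfection of human HepG2 liver cells; 24 h compound treatment; total RNA isolated, reverse-transcribed, PCR-amplified, 6-FAM labelled, HpaI-cut, capillary electrophoresis. DMSO = negative control/baseline, bidirectional fit.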

[6] = ATG_E_Box_CIS: Attagene CIS-FACTORIAL HepG2 Assay for human Enhancer Box (E-box) (AID 2282936); settings: HepG2 E-box cis-reporter transcription, actives raise or lower the signal
Procedure, shortened: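 First, HepG2 cells receive multiple cis-regulated reporter constructs by transient transfection. Next, chemicals are applied for 24 h. Finally, reporter mRNA is quantified via RT-PCR and capillary electrophoresis, with DMSO as baseline.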

[7] = ATG_M_61_CIS: Attagene CIS-FACTORIAL HepG2 Assay for M61 Transcription Factor (Internal Marker) (AID 2282937); settings: HepG2 Attagene CIS-FACTORIAL M61 internal marker reporter; actives raise or lower the signal
Procedure, shortened: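 Cells were transfected with reporter units under cis-regulatory promoters, treated with chemicals for 24 h, then lysed for RNA. Reporter transcripts were quantified by RT-PCR and capillary electrophoresis, and activity was fitted bidirectionally against DMSO.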

[8] = ATG_EGR_CIS: Attagene CIS-FACTORIAL HepG2 Assay for human Early Growth Response 1 (EGR1) (AID 2282938); settings: HepG2 Attagene CIS-FACTORIAL EGR reporter mRNA; actives raise or lower the signal
Procedure, shortened: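 Endogenous TF activity in HepG2 liver cells was gauged through cis-promoter reporter constructs transiently transfected. After 24 h dosing, reporter mRNA was quantified by RT-PCR and capillary electrophoresis, and curves fitted in both directions versus DMSO.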

[9] = ATG_Ets_CIS: Attagene CIS-FACTORIAL HepG2 Assay for human Erythroblast Transformation Specific (ETS) (AID 2282941); settings: HepG2 ETS cis-reporter transcription, actives raise or lower the signal
Procedure, shortened: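 Human HepG2 hepatoma cells were transiently transfected with promoter-driven reporter constructs and treated for 24 hours. Reporter transcripts were quantified by RT-PCR with fluorescent primer extension; bidirectional curve fitting used DMSO as reference.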

[10] = biological target: Hepatocyte nuclear factor 3-beta (Homo sapiens) (UniProt Q9Y261); assay: ATG_FoxA2_CIS: Attagene CIS-FACTORIAL HepG2 Assay for human Forkhead box A2 (FOXA2) (AID 2282942); settings: HepG2 cis-reporter transcription factor activity, 24 h; actives raise or lower the signal
Hepatocyte nuclear factor 3-beta (Homo sapiens), sequence (Q9Y261 whole entry, looked up): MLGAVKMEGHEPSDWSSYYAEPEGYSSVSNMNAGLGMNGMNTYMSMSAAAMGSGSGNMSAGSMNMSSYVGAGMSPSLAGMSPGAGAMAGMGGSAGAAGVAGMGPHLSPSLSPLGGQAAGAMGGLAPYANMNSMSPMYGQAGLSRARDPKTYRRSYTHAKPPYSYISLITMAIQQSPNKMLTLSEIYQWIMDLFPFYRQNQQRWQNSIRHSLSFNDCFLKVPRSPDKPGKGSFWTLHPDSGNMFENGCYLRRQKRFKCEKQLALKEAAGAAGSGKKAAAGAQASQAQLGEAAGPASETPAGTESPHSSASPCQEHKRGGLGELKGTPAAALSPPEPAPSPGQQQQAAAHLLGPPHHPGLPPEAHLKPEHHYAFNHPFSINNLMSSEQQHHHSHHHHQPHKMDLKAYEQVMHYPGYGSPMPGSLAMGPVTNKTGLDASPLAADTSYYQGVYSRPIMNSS
Procedure, shortened: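 Endogenous transcription factor activity was read in HepG2 cells carrying transiently transfected cis-promoter reporter units. After 24 h dosing, reporter mRNA was quantified by RT-PCR and capillary electrophoresis, and values fitted bidirectionally versus DMSO.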

[11] = ATG_FoxO_CIS: Attagene CIS-FACTORIAL HepG2 Assay for human Forkhead box O (FoxO) (AID 2282943); settings: HepG2 Attagene cis-reporter, FoxO element, mRNA; actives raise or lower the signal
Procedure, shortened: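 Transfected HepG2 reporter cells exposed to test chemical for 24 h; reporter RNA measured by reverse transcription, PCR and fluorescent capillary electrophoresis; curves fitted for increases and decreases against DMSO.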

[12] = ATG_GATA_CIS: Attagene CIS-FACTORIAL HepG2 Assay for human GATA Binding Protein (AID 2282944); settings: HepG2 GATA cis-element reporter, Attagene multiplex mRNA; actives raise or lower the signal
Procedure, shortened: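 Transient MRTU transfection, HepG2, 24 h compound exposure. Total RNA → oligo(dT) RT → PCR → 6-FAM primer extension → HpaI cut → CE. Bidirectional fit vs DMSO.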

[13] = ATG_ISRE_CIS: Attagene CIS-FACTORIAL HepG2 Assay for human Interferon Regulatory Factor 1 (IRF1) binding to an Interferon-Stimulated Response Element (ISRE) (AID 2282948); settings: HepG2 ISRE cis-reporter (Attagene), mRNA transcription readout; actives raise or lower the signal
Procedure, shortened: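 Cell-based cis-reporter assay; HepG2; 24 h exposure; reporter mRNA by RT-PCR plus capillary electrophoresis fluorescence; activity in either direction scored relative to DMSO.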

[14] = ATG_M_32_CIS: Attagene CIS-FACTORIAL HepG2 Assay for M32 Transcription Factor (Internal Marker) (AID 2282949); settings: HepG2 Attagene cis-factorial M32 reporter, mRNA; actives raise or lower the signal;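 further: background control marker of the multiplexed CIS panel rather than a real target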
Procedure, shortened: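 Internal background marker read-out: RT-PCR/capillary electrophoresis fluorescence of reporter transcripts from transiently transfected HepG2 cells after 24 h chemical exposure. Activity fitted bidirectionally relative to DMSO negative control.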

[15] = ATG_M_06_CIS: Attagene CIS-FACTORIAL HepG2 Assay for M06 Transcription Factor (Internal Marker) (AID 2282950); settings: HepG2 Attagene CIS-FACTORIAL M06 internal marker reporter; actives raise or lower the signal
Procedure, shortened: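 Read-out is fluorescence of labelled reporter cDNA fragments resolved by capillary electrophoresis after RT-PCR. Cells: HepG2 carrying transfected cis-promoter reporter units, treated 24 h. Gain or loss of signal fitted relative to DMSO.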

[16] = biological target: Hepatocyte nuclear factor 6 (Homo sapiens) (UniProt Q9UBC0); assay: ATG_HNF6_CIS: Attagene CIS-FACTORIAL HepG2 Assay for human Hepatocyte Nuclear Factor 6 (HNF6) (AID 2282952); settings: HepG2 Attagene cis-factorial HNF6 reporter transcription; actives raise or lower the signal
Hepatocyte nuclear factor 6 (Homo sapiens), sequence (Q9UBC0 whole entry, looked up): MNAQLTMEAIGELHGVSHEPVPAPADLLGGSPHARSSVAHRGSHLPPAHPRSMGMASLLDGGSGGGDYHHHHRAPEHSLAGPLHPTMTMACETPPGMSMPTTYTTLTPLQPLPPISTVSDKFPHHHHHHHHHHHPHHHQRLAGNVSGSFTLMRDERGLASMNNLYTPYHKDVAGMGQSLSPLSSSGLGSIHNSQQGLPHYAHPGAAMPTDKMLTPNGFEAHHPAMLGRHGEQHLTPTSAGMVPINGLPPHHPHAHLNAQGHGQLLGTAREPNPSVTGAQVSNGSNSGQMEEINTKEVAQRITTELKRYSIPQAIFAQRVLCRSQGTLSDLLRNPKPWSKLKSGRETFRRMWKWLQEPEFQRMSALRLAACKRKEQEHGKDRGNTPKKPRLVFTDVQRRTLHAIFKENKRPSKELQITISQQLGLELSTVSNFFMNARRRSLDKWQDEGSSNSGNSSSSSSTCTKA
Procedure, shortened: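 Multiplexed mRNA reporter assay in transfected HepG2; 24 h dosing; RT-PCR plus capillary electrophoresis fluorescence; DMSO-referenced bidirectional curve fitting.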

[17] = ATG_MRE_CIS: Attagene CIS-FACTORIAL HepG2 Assay for human Metal Responsive Element (MRE) (AID 2282954); settings: HepG2 MRE cis-reporter transcription, Attagene multiplex; actives raise or lower the signal
Procedure, shortened: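 Fluorescent reporter fragments separated by capillary electrophoresis give mRNA induction for the MRE unit after 24 h treatment of transfected HepG2 cells. Endogenous transcription-factor activity is read; DMSO serves as negative control and baseline.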

[18] = ATG_Sox_CIS: Attagene CIS-FACTORIAL HepG2 Assay for human SRY-box transcription factor (SOX) (AID 2282960); settings: HepG2 Attagene cis-factorial SOX reporter, mRNA; actives raise or lower the signal
Procedure, shortened: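 Transient MRTU transfection of HepG2; 24 h compound incubation; TriZol RNA, oligo(dT) RT, PCR, 6-FAM primer extension, HpaI cut, CE. Bidirectional fit, DMSO = baseline.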

[19] = biological target: Transcription factor Sp1 (Homo sapiens) (UniProt P08047); assay: ATG_Sp1_CIS: Attagene CIS-FACTORIAL HepG2 Assay for human Specificity Protein 1 (Sp1) (AID 2282961); settings: HepG2 Sp1 cis-reporter transcription, actives raise or lower the signal
Transcription factor Sp1 (Homo sapiens), sequence (P08047 whole entry, looked up): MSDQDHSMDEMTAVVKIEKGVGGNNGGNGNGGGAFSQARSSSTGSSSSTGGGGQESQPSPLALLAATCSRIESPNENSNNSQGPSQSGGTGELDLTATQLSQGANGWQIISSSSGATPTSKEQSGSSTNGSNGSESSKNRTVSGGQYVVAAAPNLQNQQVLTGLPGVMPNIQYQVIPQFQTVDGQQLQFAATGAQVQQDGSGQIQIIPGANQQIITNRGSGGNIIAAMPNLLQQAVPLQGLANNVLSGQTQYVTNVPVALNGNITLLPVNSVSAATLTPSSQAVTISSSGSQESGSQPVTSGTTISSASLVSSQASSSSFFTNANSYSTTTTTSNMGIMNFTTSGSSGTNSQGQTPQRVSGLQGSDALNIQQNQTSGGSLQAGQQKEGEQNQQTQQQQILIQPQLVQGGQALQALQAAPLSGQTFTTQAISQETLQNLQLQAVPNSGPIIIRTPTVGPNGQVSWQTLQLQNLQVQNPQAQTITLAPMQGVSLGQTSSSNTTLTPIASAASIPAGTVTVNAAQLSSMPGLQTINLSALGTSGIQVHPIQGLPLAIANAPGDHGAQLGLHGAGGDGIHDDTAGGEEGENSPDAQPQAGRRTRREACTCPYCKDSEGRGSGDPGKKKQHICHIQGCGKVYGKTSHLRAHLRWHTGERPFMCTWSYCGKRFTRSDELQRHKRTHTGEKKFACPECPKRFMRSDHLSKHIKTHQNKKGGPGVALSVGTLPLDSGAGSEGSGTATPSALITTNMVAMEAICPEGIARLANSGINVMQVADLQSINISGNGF
Procedure, shortened: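 Endogenous Sp1 activity was gauged in human liver HepG2 cells bearing transfected reporter units under a cis-regulating promoter. After 24 h dosing, reporter mRNA was quantified by RT-PCR with capillary electrophoresis, and activity fitted bidirectionally versus DMSO.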

[20] = biological target: Signal transducer and activator of transcription 3 (Homo sapiens) (UniProt P40763); assay: ATG_STAT3_CIS: Attagene CIS-FACTORIAL HepG2 Assay for human Signal Transducer and Activator of Transcription 3 (STAT3) (AID 2282963); settings: HepG2, Attagene cis-factorial STAT3 reporter transcription; actives raise or lower the signal
Signal transducer and activator of transcription 3 (Homo sapiens), sequence (P40763 whole entry, looked up): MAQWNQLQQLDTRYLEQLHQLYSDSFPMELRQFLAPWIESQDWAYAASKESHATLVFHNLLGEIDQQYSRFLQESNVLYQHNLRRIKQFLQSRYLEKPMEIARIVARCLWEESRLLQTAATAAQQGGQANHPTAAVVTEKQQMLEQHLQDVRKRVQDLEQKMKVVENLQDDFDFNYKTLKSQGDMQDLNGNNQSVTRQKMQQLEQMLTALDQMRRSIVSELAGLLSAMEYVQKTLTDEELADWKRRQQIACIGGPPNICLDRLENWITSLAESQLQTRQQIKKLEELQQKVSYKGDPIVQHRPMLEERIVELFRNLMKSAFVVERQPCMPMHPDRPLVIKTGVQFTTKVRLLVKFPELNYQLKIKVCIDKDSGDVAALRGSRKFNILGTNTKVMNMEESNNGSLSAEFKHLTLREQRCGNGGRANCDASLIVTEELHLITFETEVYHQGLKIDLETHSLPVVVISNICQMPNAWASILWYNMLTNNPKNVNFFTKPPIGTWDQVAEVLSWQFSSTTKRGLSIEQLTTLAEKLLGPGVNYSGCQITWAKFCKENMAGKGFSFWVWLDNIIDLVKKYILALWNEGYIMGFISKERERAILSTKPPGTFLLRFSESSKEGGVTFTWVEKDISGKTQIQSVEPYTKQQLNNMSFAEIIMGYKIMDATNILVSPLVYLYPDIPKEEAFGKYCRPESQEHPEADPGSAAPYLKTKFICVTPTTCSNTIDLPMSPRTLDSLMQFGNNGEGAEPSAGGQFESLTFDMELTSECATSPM
Procedure, shortened: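 Values derive from bidirectional fits relative to DMSO of reporter mRNA levels, measured by RT-PCR with capillary electrophoresis, in HepG2 cells carrying transiently transfected cis-regulated reporter units and exposed 24 h.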

Measured: AC50

C[C@]12CC[C@H](O)C[C@H]1CC[C@@H]1[C@@H]2C[C@@H](O)[C@]2(C)[C@@H](C3=CC(=O)OC3)CC[C@]12O
inactive: [5] | [6] | [7] | [10] | [14] | [15] | [18] | [20]
active: [1] 2.8 µM | [2] 0.72 µM | [3] 3.46 µM | [4] 0.865 µM | [8] 2.68 µM | [9] 8.76 µM | [11] 8.56 µM | [12] 7.98 µM | [13] 13.8 µM | [16] 5.31 µM | [17] 2.73 µM | [19] 1.28 µM

CC(C)(Cl)Cl
inactive: all assays above

CNC(=N[N+](=O)[O-])NCC1CCOC1 (stereo not given)
inactive: all assays above

CC1(C)CC(=O)CC(C)(C)N1[O]
inactive: all assays above

O=S(=O)(O)OOS(=O)(=O)O
inactive: all assays above

O=[N+]([O-])O
inactive: all assays above

CCOC(=O)NC(=S)Nc1ccccc1NC(=S)NC(=O)OCC
inactive: all assays above

O=C(O)CCCc1ccc(N(CCCl)CCCl)cc1
inactive: all assays above

O=C(CCl)c1ccccc1
active: [3] 59.3 µM | [4] 18.9 µM | [6] 16.2 µM | [13] 18.8 µM
inactive: all other assays above

CC(C)COP(=O)(OCC(C)C)OCC(C)C
inactive: all assays above

[CH3][Sn]([CH3])([Cl])[Cl]
inactive: all assays above

N#CCCCl
inactive: all assays above

CC(C)(C)C(O)C(Oc1ccc(-c2ccccc2)cc1)n1cncn1 (stereo not given)
active: [1] 47.1 µM | [2] 33.4 µM | [3] 44.2 µM | [13] 51.8 µM | [17] 42 µM
inactive: all other assays above

NNc1ccccc1
inactive: all assays above
